From PubChem BioAssay (NCATS) come the findings set out here.

Each structure is given as a SMILES string. Inconclusive results are not listed. Activity calls are given as the source filed them. The call rests on the fitted dose curve; in most records, active means well fitted curve in either direction with a large enough effect (not every such curve was filed as active); inconclusive means small, poorly fitted or top-dose-only effect, or another doubt; inactive means flat fitted curve, though single readings scatter.
On the % scale 0 is the no-effect control and ±100 the full control effect.

The assay in a line: Stat Signaling Pathway (AID 446). The following applies: ME-180 (cervical carcinoma) SIE beta-lactamase reporter, IL-6 stimulated, 5 h; series mostly up to 17.2 µM; activity, negative = inhibition: at the top concentration. The procedure:
NCGC Assay Overview: The IL-6/STAT signaling pathway was assayed in ME-180 cervical carcinoma cells by a beta-lactamase reporter gene controlled by a STAT Inducible Element (SIE). This reporter is induced by IL-6 at 40 pM AC50 and inhibited by the pan JAK inhibitor, 2-(1,1-Dimethylethyl)-9-fluoro-3,6-dihydro-7H-benz[h]-imidaz[4,5-f]isoquinolin-7-one, at approximately 10 nM AC50. Plated cells were incubated overnight and on the following day, stimulated with 40 pM IL-6 for 5 hrs. The assay was screened at the AC50 of IL-6 activation to identify both inhibitors and activators of IL-6/STAT signaling.
NCGC Assay Protocol Summary: Cells were trypsinized, washed in assay medium (AM, OPTI MEM with 0.5% fetal bovine serum, 0.1 mM nonessential amino acids, 1 mM sodium pyruvate, 10mM HEPES pH 7.3, 100U/ml penicillin, and 100 ug/ml streptomycin) and suspended at 6 x 10e5/ml in AM. Approximately […] cells in 5 uL/well was dispensed into 1536 well plates and the cells were incubated overnight at 37 C. 23 nL of compound were delivered by a pin tool and 1 uL of IL-6 (40 pM final concentration in AM) was added. After centrifugation at 1000 rpm for less than a minute, plates were incubated at 37C for 5 hrs. One uL of detector mix (LiveBLAzerTM, Invitrogen) was added, the plates incubated at room temperature for 2.5 hrs, and fluorescence intensity at 460 and 530 nm emission was measured at 405 nm excitation by an Envision (Perkin Elmer) or Safire II (Tecan). Data were normalized by GeneData to the controls for AC90 stimulation (300 pM IL-6) and to AC90 inhibition (125 nM Jak inhibitor, 40 pM IL-6 in AM).
On to `O=C(O)CCCc1ccccc1`, for which the “activity, negative = inhibition” value was -2.24% (inactive).

In the case of `CN/C(=C\[N+](=O)[O-])NCCSCc1csc(CN(C)C)n1`, the “activity, negative = inhibition” value is -10.2% (inactive).

On to `CC[N+](CC)(CC(=O)Nc1c(C)cccc1C)Cc1ccccc1`, for which the “activity, negative = inhibition” value was -0.589% (inactive). For `CCc1cccc(CC)c1NC(=O)CN(CC(=O)O)CC(=O)O`, the “activity, negative = inhibition” value was -0.972% (inactive). Still for that read-out and setting: the same measure for `CCN(CC)CCOC(=O)C(c1ccccc1)c1ccccc1`: 9.15% (inactive); for `C[C@@H]1CCC[C@H](C)N1`: 1.77% (inactive). `Cc1cc(NC(=O)C2=C(O)c3ccccc3S(=O)(=O)N2C)no1`: the call was inactive.

Consider `Cn1c(=O)c2c(ncn2CCO)n(C)c1=O`, for which the result was inactive. Still for that read-out and setting: for `CCS(=O)(=O)CCn1c([N+](=O)[O-])cnc1C` the value was “inactive”.

As to `OC(CCN1CCCC1)(c1ccccc1)C1CCCCC1` (stereo not given), the “activity, negative = inhibition” value is -1.27% (inactive).

Consider `NC(=O)CC[C@@H](N)C(=O)O`, for which the “activity, negative = inhibition” value was 14.8% [at 38 µM] (inactive). Regarding `CCN(CC)CCc1nc(-c2ccccc2)no1`, the “activity, negative = inhibition” value was -4.95% (inactive). On the same count and under the same terms, the same measure for `O=C(O)COC(=O)Cc1ccccc1Nc1c(Cl)cccc1Cl`: 0.757% (inactive); for `O=C(O)c1ccccc1OP(=O)(O)O`: 4.66% (inactive); for `CCCCC1(COC(=O)CCC(=O)O)C(=O)N(c2ccccc2)N(c2ccccc2)C1=O`: 4.02% (inactive). The same measure, in the same setting: the same measure for `Cc1c(N(C)C)c(=O)n(-c2ccccc2)n1C`: 14.5% (inactive); for `CC(=O)SC[C@@H](Cc1ccccc1)C(=O)NCC(=O)OCc1ccccc1`: 4.28% (inactive).

`Cc1cc(C)nc(NS(=O)(=O)c2ccc(N)cc2)n1`: the outcome was inactive. In the case of `COc1ccc2cc(CCC(C)=O)ccc2c1`, the “activity, negative = inhibition” value was 17.2% (inactive). In the case of `CC(=O)NS(=O)(=O)c1ccc(N)cc1`, the outcome was inactive. For the compound `O=C(O)c1ccccc1C(=O)Nc1ccc(S(=O)(=O)Nc2nccs2)cc1`, the “activity, negative = inhibition” value is -0.154% (inactive). Turning to `O=S1(=O)OC(c2ccc(O)cc2)(c2ccc(O)cc2)c2ccccc21`, the “activity, negative = inhibition” value is 4.66% [at 7.69 µM] (inactive). Regarding `NC(N)=NS(=O)(=O)c1ccc(N)cc1`, the result was inactive.

In the case of `CN1CCCN=C1COC(=O)C(O)(c1ccccc1)C1CCCCC1` (stereo not given), the “activity, negative = inhibition” value was -0.757% (inactive). For the compound `NCc1ccc(S(N)(=O)=O)cc1`, the outcome was inactive. Regarding `Cc1c(NC(=O)c2cccnc2)c(=O)n(-c2ccccc2)n1C`, the “activity, negative = inhibition” value was 4.77% (inactive). For `CCCCOC(=O)c1ccc(N)cc1`, the “activity, negative = inhibition” value was -9.39% (inactive). The same measure, in the same setting: the same measure for `CC1(C)S[C@@H]2[C@H](NC(=O)C(C(=O)O)c3ccccc3)C(=O)N2[C@H]1C(=O)O` (stereo not given in full): -3.09% (inactive); for `NC(N)=NCCN1CCCCCCC1`: 10.3% (inactive). Turning to `CN1C(C)(C)CCCC1(C)C`, the compound was classed as inactive. Same read-out and setting: for `Nc1ccc(S(=O)(=O)c2ccc(N)cc2)cc1` the value was “inactive”.

As for `CC[N+](C)(CC)CCOC(=O)C1c2ccccc2Oc2ccccc21`, the “activity, negative = inhibition” value was -1.02% (inactive).

For the compound `O=C(Cn1ccnc1[N+](=O)[O-])NCCO`, the “activity, negative = inhibition” value is 10.8% (inactive). Same read-out and setting: for `CC(=O)N[C@@H](CC(C)C)C(=O)O` the value was -0.629% (inactive). Consider `NS(=O)(=O)c1ccc(C(=O)O)cc1`, for which the compound was called inactive. In the case of `Cc1c(NC(C)C)c(=O)n(-c2ccccc2)n1C`, the “activity, negative = inhibition” value is -4.78% (inactive). On to `Cc1cccc(Nc2ccccc2C(=O)O)c1C`, for which the call was inactive.

For `NS(=O)(=O)c1cc2c(cc1C(F)(F)F)NCNS2(=O)=O`, the outcome was inactive. On to `Cc1ncc(CO)c(CN)c1O`, for which the “activity, negative = inhibition” value was 8.49% [at 7.69 µM] (inactive). `CCOC(=O)[C@H](CCc1ccccc1)N[C@@H](C)C(=O)N1CCC[C@H]1C(=O)O`: the call was inactive.
